# Article PMC7862700, “An all-to-all approach to the identification of sequence-specific readers for epigenetic DNA modifications on cytosine”
# Experiments:
# Experiment in all cases: DAPPL (digital affinity profiling via proximity ligation, sequencing); 10 mM Tris-HCl pH 7.5, 50 mM NaCl, 1 mM DTT, 4% glycerol, room temperature, 30 min; GST-TFs on glutathione beads, 16-mer random dsDNA library, 0.1% formaldehyde crosslink after washing; high values mean tight binding
# [1] = biological target: T1, FEV (Homo sapiens, UniProt Q99581 1-238); conditions: protein: recombinant; tags: N-terminal GST; dsDNA, one strand shown
# T1 sequence: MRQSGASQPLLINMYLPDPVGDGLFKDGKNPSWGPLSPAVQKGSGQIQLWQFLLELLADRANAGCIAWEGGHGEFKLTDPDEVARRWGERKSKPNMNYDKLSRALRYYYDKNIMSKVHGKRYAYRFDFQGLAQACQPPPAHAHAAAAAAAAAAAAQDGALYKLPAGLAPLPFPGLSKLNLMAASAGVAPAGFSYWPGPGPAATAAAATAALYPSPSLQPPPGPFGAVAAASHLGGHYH
# Summary of the method: (§1)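 Beads coated with glutathione captured GST-fused human transcription factors that had been expressed in yeast, and the factors were then given DNA barcodes and pooled with a tag-only sample. The pools were incubated with 200 nmole of a random double-stranded 16-mer DNA library in Tris/NaCl/DTT/glycerol buffer for 30 min at room temperature, washed, crosslinked with 0.1% formaldehyde and proximity-ligated with BsaI/T4 ligase at 37 °C for 1 h. PCR amplification and Illumina NextSeq500 sequencing came last. Binding signal is each hexamer's read frequency for a factor divided by its frequency for the tag-only sample.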
# [2] = biological target: ETV5 (Homo sapiens, UniProt P41161 1-510); conditions: protein: recombinant; tags: N-terminal GST; dsDNA, one strand shown
# Chain of ETV5 (P41161 whole entry): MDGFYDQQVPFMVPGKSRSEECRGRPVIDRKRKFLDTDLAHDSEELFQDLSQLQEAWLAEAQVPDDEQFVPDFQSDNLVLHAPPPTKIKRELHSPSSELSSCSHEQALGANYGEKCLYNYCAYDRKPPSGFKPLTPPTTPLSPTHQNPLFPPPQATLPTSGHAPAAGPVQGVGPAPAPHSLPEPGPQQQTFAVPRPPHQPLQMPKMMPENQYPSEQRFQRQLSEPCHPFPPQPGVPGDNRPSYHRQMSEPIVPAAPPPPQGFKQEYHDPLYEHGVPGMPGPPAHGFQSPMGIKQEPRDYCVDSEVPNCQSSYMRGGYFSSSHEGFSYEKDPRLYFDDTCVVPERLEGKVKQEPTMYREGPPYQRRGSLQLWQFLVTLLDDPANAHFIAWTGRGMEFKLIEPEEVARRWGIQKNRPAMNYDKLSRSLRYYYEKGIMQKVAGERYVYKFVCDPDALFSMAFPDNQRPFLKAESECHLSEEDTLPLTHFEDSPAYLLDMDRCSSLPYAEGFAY
# Summary of the method: as §1
# [3] = biological target: HSF1 (Homo sapiens, UniProt Q00613 1-529); conditions: protein: recombinant; tags: N-terminal GST; chain copies: 3; dsDNA, one strand shown
# Chain of HSF1 (Q00613 whole entry): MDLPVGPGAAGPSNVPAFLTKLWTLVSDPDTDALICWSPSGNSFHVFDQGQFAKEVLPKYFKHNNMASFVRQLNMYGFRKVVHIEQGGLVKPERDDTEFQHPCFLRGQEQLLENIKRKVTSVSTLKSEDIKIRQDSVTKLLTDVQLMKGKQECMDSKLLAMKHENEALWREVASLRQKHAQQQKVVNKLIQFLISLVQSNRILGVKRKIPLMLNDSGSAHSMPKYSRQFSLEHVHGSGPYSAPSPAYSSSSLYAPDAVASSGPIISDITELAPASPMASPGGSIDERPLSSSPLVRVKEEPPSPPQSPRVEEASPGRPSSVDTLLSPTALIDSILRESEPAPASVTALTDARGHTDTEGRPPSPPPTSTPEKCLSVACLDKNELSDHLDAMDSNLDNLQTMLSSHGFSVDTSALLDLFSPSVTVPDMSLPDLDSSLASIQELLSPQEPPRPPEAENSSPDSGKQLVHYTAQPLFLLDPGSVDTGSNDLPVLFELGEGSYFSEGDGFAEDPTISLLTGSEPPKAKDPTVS
# Summary of the method: as §1
# [4] = biological target: T2, SPIC (Homo sapiens, UniProt Q8N5J4 1-248); conditions: protein: recombinant; tags: N-terminal GST; dsDNA, one strand shown
# T2 sequence: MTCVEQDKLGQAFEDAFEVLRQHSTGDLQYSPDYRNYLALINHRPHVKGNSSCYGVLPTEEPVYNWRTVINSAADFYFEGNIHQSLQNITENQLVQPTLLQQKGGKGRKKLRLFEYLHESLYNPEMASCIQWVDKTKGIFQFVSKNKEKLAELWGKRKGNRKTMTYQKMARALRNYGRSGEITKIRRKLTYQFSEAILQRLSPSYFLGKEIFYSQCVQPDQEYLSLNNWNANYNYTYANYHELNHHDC
# Summary of the method: as §1
# [5] = biological target: ELF4 (Homo sapiens, UniProt Q99607 1-663); conditions: protein: recombinant; tags: N-terminal GST; dsDNA, one strand shown
# Chain of ELF4 (Q99607 whole entry): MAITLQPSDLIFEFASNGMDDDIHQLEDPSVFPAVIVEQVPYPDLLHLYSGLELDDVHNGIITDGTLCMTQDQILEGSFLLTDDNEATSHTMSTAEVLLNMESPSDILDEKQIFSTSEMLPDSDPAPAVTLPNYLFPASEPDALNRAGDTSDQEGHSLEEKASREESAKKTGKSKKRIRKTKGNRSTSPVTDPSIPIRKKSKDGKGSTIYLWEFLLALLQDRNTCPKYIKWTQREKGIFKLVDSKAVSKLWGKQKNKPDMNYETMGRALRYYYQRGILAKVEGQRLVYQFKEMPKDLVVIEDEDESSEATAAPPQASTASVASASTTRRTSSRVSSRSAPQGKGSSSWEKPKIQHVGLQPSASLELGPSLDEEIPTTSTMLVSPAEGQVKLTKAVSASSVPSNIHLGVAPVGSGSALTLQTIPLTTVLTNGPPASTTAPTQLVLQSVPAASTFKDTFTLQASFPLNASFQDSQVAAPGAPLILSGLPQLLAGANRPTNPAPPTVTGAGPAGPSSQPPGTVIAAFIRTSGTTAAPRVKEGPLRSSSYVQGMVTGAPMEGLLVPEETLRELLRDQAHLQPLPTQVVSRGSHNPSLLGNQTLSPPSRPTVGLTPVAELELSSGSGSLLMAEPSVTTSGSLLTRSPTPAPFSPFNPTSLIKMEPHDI
# Summary of the method: as §1
# [6] = biological target: T3, ELK4 (Homo sapiens, UniProt P28324-2 1-405); conditions: protein: recombinant; tags: N-terminal GST; dsDNA, one strand shown
# T3 sequence: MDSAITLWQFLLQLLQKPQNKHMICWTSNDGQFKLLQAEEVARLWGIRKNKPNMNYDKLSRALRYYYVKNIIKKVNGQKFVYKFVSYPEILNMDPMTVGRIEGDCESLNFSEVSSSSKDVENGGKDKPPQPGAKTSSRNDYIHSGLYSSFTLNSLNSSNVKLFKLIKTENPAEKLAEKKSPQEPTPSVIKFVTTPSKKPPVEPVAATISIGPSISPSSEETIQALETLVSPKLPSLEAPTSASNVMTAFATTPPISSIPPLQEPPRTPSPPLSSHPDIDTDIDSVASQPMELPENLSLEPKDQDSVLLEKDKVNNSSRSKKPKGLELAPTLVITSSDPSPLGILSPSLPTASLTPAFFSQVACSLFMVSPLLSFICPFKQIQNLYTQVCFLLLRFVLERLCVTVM
# Summary of the method: as §1
# [7] = biological target: T4, ETV2 (Homo sapiens, UniProt O00321 1-342); conditions: protein: recombinant; tags: N-terminal GST; dsDNA, one strand shown
# T4 sequence: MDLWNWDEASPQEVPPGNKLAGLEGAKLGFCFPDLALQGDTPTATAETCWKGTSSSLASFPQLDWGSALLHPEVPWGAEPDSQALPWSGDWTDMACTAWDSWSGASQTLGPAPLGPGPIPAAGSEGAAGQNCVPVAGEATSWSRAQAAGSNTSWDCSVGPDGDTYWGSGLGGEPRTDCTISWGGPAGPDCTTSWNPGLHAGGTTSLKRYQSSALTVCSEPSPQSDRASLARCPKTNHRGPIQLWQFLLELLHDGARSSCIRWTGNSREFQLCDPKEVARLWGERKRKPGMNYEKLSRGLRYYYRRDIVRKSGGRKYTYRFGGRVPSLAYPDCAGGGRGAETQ
# Summary of the method: as §1
# [8] = biological target: T5, ELF3 (Homo sapiens, UniProt P78545 1-371); conditions: protein: recombinant; tags: N-terminal GST; dsDNA, one strand shown
# T5 sequence: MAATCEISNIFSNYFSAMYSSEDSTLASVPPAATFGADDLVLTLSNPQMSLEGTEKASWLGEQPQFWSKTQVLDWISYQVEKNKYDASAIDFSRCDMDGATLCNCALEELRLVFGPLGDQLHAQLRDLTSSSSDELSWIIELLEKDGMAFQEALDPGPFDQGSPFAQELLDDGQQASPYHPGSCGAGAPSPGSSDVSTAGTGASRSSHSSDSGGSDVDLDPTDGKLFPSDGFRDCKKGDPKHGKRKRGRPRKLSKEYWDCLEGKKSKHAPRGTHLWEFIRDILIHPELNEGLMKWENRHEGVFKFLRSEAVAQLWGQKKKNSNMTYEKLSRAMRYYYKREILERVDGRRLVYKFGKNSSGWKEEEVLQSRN
# Summary of the method: as §1
# [9] = biological target: CRX (Homo sapiens, UniProt O43186 1-299); conditions: protein: recombinant; tags: N-terminal GST; dsDNA, one strand shown
# Chain of CRX (O43186 whole entry): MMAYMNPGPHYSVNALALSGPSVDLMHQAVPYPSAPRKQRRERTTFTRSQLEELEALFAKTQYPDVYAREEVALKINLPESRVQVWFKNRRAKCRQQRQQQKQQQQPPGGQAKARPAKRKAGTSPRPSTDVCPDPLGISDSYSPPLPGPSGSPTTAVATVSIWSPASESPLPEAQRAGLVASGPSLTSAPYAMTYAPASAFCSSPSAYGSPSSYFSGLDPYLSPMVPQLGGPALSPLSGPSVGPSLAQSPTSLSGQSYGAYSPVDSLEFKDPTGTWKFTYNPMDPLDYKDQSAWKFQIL
# Summary of the method: as §1
sequence,measurement,setting,value
TTTGTC,binding signal,[1],"1.19 fold enrichment (6-mer frequency, TF over GST control)"
same,binding signal,[2],"1.15 fold enrichment (6-mer frequency, TF over GST control)"
same,binding signal,[3],"1.11 fold enrichment (6-mer frequency, TF over GST control)"
same,binding signal,[4],"1.16 fold enrichment (6-mer frequency, TF over GST control)"
same,binding signal,[5],"1.18 fold enrichment (6-mer frequency, TF over GST control)"
same,binding signal,[6],"1.23 fold enrichment (6-mer frequency, TF over GST control)"
same,binding signal,[7],"1.16 fold enrichment (6-mer frequency, TF over GST control)"
same,binding signal,[8],"1.27 fold enrichment (6-mer frequency, TF over GST control)"
same,binding signal,[9],"1.29 fold enrichment (6-mer frequency, TF over GST control)"
